Among the data in the OligoGym collection are sensor-assay potency score (higher = more potent) values, retold here.
Also: reference of the scale not given here.

The target in the first experiment is C1orf115. The experiment can be described thus: pooled miR-30 sensor sort-seq; sequence = guide strand. To be noted: shRNA.
In the case of TGACTCTAGTAACATCCTCTTC, the sensor-assay potency score (higher = more potent) was -1.03.

The sequence TCTAGTAACATCCTCTTCCTCC returned a sensor-assay potency score (higher = more potent) of 0.254.

Turning to TCGTCCGCCGCGCTCGTCCCGC, the sensor-assay potency score (higher = more potent) is -1.58.

In turn, TTGCAGGCCGATGACCACGTAG gave a sensor-assay potency score (higher = more potent) of -1.3.

TTCTGCTGCACACCCACACTGC registered a sensor-assay potency score (higher = more potent) of -0.976.

Another experiment concerns the target C1orf131. The experiment is described as above. Particulars: shRNA.
For TTTTTCTTGAAAATATCTGTTT, the sensor-assay potency score (higher = more potent) was -0.422.

Consider TTATGATCTTCTTCTGTTCTGT, for which the sensor-assay potency score (higher = more potent) is -0.0808.

Sequence TAAATTACTAGATTCTTGGTTC returned a sensor-assay potency score (higher = more potent) of 0.886.

As to TTTCTTGATATCAACTGGGCTC, the sensor-assay potency score (higher = more potent) is -0.367.

For the sequence TTCTGTACCTCCAAAGTCGTAA, the sensor-assay potency score (higher = more potent) is -0.764.

For the sequence TATTTTCTTGATATCAACTGGG, the sensor-assay potency score (higher = more potent) was found to be 0.559.

In turn, TTTGGATTTCCTGTCCTCCTGT showed a sensor-assay potency score (higher = more potent) of 0.0328.

In turn, TTGAATTTTCCAACCTGTCCAA registered a sensor-assay potency score (higher = more potent) of 0.318.

In turn, TAACCCGTGATACCAAACCGGT registered a sensor-assay potency score (higher = more potent) of -1.37.

Take TTCTTTATGATCTTCTTCTGTT: the sensor-assay potency score (higher = more potent) was -0.273.

On to TTTAATGTAAACTACTAGCATT, for which the sensor-assay potency score (higher = more potent) was -0.73.

The sequence TTGTAATTCACATAACTCTTTT showed a sensor-assay potency score (higher = more potent) of -0.919.

Another experiment deals with C1orf168. The description is as above. To be noted: shRNA.
Turning to TTCTAGGAGAGAAACTTTCTGA, the sensor-assay potency score (higher = more potent) is -0.177.

As for TAGAAGCAAACTAACCATCTGC, the sensor-assay potency score (higher = more potent) was 0.515.

Take TTTCTGATTCTTCAGCACCGTT: the sensor-assay potency score (higher = more potent) is -1.25.

TATCACTAGATTTTGTTCGGTG displayed a sensor-assay potency score (higher = more potent) of 0.284.

As to TAGACATTGAAAGATAACCTTT, the sensor-assay potency score (higher = more potent) is -0.653.

The sequence TTTCACATTCTCTTGAACTGAC registered a sensor-assay potency score (higher = more potent) of 0.742.

Sequence TATTAGAAGCAAACTAACCATC registered a sensor-assay potency score (higher = more potent) of -0.751.

TTGACATGTAAACTGAAACTGA registered a sensor-assay potency score (higher = more potent) of -0.315.

As for TTTCTTGAAGAATTGCTGCAGT, the sensor-assay potency score (higher = more potent) was 0.0759.

TTTGTTTCCAGCTTTTTCCTGG came in with a sensor-assay potency score (higher = more potent) of 0.241.

For TTGATGACAATAATCTCTTTGT, the sensor-assay potency score (higher = more potent) is -0.247.

For the sequence TTCTCTTGAACTGACAGTGAAG, the sensor-assay potency score (higher = more potent) was -0.905.

The next experiment deals with C1orf61. The description is as above. Particulars: shRNA.
Take TTGGTCTCCCAACTTAGCCATG: the sensor-assay potency score (higher = more potent) was -1.74.

Turning to TTGTGCTGCCTGGAGGACGAGG, the sensor-assay potency score (higher = more potent) was -1.4.

In the case of AACCAGATGAAGTACATTCTTC, the sensor-assay potency score (higher = more potent) is -0.97.

AAGATCATGGAATTTCTCCTGA displayed a sensor-assay potency score (higher = more potent) of 0.708.

On to TTGAGAGGTCCTGAGTGGCAGG, for which the sensor-assay potency score (higher = more potent) was -0.741.

TATAGCCATATAGATCTTGGTT had a sensor-assay potency score (higher = more potent) of -1.16.

In turn, TATAGATCTTGGTTAGACATGG showed a sensor-assay potency score (higher = more potent) of -0.143.

Consider TCTATCGTCCACACGGAGGAAG, for which the sensor-assay potency score (higher = more potent) is -0.948.

TCGGGGACTTGAGAGGTCCTGA yielded a sensor-assay potency score (higher = more potent) of -0.479.

TTCTTCTTTTTGGTCTCCCAAC showed a sensor-assay potency score (higher = more potent) of -1.55.

TTCTTTTTGGTCTCCCAACTTA gave a sensor-assay potency score (higher = more potent) of -0.917.
